# Source: PMC7862700, “An all-to-all approach to the identification of sequence-specific readers for epigenetic DNA modifications on cytosine”
# Key:
# Assay in all cases: DAPPL (digital affinity profiling via proximity ligation, sequencing); 10 mM Tris-HCl pH 7.5, 50 mM NaCl, 1 mM DTT, 4% glycerol, room temperature, 30 min; GST-TFs on glutathione beads, 16-mer random dsDNA library, 0.1% formaldehyde crosslink after washing; high values mean tight binding
# FLI1 = molecular target: T1, FLI1 (Homo sapiens, UniProt Q01543 1-452); conditions: protein: recombinant; tags: N-terminal GST; dsDNA, one strand shown
# T1 sequence: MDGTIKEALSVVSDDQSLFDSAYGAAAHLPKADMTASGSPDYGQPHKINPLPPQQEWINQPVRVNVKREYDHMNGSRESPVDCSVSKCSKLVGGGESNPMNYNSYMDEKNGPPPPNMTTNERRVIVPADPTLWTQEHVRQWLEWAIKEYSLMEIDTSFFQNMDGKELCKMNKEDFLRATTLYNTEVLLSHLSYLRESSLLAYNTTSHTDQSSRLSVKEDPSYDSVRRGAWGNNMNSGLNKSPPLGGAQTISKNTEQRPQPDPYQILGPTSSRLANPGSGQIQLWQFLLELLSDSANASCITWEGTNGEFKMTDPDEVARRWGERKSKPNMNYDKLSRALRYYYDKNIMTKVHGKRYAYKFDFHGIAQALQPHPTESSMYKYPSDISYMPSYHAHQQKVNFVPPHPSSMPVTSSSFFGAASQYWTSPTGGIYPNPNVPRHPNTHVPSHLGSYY
# Outline: (§1)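 Human transcription factors fused to GST were expressed in yeast, captured on glutathione beads, given DNA barcodes and pooled with a GST-only negative control. Pools were incubated with 200 nmole of a 16-mer random double-stranded DNA library in Tris/NaCl/DTT/glycerol buffer at room temperature for 30 min. They were then washed, crosslinked with 0.1% formaldehyde, proximity-ligated (BsaI/T4 ligase, 1 h, 37 °C), PCR-amplified and sequenced on an Illumina NextSeq500. Binding signal is each 6-mer's read frequency for a factor divided by its frequency for the GST control.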
# ELK1 = molecular target: T2, ELK1 (Homo sapiens, UniProt P19419 1-428); conditions: protein: recombinant; tags: N-terminal GST; dsDNA, one strand shown
# T2 sequence: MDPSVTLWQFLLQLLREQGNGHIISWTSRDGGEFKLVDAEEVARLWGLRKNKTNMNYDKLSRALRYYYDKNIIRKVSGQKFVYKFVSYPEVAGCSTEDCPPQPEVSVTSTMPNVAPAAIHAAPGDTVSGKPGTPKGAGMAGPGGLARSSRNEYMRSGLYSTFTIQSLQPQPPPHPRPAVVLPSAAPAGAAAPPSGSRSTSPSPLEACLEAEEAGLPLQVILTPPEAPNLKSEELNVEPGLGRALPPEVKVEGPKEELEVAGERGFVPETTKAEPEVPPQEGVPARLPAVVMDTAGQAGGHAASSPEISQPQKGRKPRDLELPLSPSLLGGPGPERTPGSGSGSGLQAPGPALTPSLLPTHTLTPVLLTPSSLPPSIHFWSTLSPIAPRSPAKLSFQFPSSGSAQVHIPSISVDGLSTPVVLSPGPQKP
# Outline: as §1
# GABPA = molecular target: T3, GABPA (Homo sapiens, UniProt Q06546 1-454); conditions: protein: recombinant; tags: N-terminal GST; dsDNA, one strand shown
# T3 sequence: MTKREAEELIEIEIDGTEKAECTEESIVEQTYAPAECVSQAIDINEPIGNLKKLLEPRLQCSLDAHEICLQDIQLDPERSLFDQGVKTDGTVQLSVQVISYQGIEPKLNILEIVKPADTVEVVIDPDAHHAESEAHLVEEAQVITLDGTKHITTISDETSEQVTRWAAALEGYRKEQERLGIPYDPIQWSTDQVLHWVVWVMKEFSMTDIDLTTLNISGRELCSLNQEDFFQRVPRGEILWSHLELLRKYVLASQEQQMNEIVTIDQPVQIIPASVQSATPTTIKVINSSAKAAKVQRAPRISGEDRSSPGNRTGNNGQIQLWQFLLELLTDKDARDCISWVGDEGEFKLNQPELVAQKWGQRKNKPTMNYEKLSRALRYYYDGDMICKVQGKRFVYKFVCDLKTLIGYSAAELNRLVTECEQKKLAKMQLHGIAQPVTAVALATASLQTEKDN
# Outline: as §1
# ERG = molecular target: T4, ERG (Homo sapiens, UniProt P11308 1-479); conditions: protein: recombinant; tags: N-terminal GST; dsDNA, one strand shown
# T4 sequence: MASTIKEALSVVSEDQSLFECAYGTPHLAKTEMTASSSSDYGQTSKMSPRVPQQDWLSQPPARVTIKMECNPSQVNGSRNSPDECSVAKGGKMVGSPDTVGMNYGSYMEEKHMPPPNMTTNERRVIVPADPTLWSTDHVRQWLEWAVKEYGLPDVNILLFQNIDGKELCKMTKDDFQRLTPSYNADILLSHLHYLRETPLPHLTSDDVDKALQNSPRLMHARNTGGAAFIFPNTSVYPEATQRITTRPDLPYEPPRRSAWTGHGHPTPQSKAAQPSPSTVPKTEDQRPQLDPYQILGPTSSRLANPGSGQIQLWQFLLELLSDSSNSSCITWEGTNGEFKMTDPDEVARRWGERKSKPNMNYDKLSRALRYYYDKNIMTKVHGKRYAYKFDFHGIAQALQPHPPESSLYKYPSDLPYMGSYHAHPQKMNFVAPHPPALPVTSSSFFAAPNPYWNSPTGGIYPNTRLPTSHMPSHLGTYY
# Outline: as §1
# ELF1 = ELF1 (Homo sapiens, UniProt P32519 1-619); conditions: protein: recombinant; tags: N-terminal GST; dsDNA, one strand shown
# Sequence of ELF1 (P32519 whole entry): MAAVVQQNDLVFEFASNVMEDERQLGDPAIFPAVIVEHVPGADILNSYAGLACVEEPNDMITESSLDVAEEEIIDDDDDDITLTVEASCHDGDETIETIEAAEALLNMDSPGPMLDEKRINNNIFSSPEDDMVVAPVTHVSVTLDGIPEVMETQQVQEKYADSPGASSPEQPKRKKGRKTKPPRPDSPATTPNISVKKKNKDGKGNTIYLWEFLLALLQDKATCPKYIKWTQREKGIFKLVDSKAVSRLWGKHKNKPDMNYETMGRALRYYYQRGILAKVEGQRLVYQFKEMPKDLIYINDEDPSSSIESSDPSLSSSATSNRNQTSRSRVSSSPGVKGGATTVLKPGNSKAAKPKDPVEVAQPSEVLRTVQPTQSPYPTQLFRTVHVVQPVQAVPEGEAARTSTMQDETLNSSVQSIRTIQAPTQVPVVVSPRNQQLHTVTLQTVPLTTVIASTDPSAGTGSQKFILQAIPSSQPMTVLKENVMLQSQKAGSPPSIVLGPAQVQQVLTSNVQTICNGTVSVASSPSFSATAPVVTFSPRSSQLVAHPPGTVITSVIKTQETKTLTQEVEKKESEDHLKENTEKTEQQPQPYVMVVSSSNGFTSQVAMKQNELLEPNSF
# Outline: as §1
# EHF = molecular target: T5, EHF (Homo sapiens, UniProt Q9NZC4 1-300); conditions: protein: recombinant; tags: N-terminal GST; dsDNA, one strand shown
# T5 sequence: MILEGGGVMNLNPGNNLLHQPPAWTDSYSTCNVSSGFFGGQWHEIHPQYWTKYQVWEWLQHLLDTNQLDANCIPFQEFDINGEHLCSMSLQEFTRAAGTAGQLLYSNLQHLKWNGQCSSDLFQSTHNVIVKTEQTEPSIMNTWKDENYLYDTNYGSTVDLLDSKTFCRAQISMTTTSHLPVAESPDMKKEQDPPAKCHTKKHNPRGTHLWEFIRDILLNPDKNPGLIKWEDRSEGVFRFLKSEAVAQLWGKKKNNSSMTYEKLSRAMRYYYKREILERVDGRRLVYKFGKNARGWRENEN
# Outline: as §1
# SPI1 = SPI1 (Homo sapiens, UniProt P17947 1-270); conditions: protein: recombinant; tags: N-terminal GST; dsDNA, one strand shown
# Outline: as §1
# SPIB = SPIB (Homo sapiens, UniProt Q01892 1-262); conditions: protein: recombinant; tags: N-terminal GST; dsDNA, one strand shown
# Sequence of SPIB (Q01892 whole entry): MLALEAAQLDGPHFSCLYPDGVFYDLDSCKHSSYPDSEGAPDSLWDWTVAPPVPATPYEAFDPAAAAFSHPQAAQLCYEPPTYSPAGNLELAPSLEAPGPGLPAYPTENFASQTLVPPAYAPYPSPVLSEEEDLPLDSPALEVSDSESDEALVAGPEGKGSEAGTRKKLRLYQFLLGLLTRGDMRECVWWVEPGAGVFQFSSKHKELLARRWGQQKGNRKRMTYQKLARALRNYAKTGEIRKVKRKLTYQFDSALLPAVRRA
# Outline: as §1
# ELK3 = molecular target: T6, ELK3 (Homo sapiens, UniProt P41970 1-407); conditions: protein: recombinant; tags: N-terminal GST; dsDNA, one strand shown
# T6 sequence: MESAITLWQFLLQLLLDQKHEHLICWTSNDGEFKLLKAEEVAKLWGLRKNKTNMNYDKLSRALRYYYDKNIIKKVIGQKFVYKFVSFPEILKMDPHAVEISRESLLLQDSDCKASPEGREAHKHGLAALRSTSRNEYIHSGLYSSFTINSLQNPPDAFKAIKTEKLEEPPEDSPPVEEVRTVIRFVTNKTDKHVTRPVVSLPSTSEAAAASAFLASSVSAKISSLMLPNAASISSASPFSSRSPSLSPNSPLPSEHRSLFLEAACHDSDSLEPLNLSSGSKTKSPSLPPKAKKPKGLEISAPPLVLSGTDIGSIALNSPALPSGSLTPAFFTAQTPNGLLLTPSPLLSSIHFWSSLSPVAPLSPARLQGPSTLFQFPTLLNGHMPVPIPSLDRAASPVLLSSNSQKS
# Outline: as §1
# FEV = molecular target: T7, FEV (Homo sapiens, UniProt Q99581 1-238); conditions: protein: recombinant; tags: N-terminal GST; dsDNA, one strand shown
# T7 sequence: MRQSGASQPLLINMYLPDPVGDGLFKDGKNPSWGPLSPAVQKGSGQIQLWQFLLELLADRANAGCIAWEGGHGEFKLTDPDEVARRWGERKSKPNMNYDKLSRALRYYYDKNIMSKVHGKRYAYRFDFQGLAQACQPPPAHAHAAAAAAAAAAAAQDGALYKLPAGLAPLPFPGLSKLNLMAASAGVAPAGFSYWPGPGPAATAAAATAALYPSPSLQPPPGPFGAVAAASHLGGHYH
# Outline: as §1
# ETV5 = ETV5 (Homo sapiens, UniProt P41161 1-510); conditions: protein: recombinant; tags: N-terminal GST; dsDNA, one strand shown
# Sequence of ETV5 (P41161 whole entry): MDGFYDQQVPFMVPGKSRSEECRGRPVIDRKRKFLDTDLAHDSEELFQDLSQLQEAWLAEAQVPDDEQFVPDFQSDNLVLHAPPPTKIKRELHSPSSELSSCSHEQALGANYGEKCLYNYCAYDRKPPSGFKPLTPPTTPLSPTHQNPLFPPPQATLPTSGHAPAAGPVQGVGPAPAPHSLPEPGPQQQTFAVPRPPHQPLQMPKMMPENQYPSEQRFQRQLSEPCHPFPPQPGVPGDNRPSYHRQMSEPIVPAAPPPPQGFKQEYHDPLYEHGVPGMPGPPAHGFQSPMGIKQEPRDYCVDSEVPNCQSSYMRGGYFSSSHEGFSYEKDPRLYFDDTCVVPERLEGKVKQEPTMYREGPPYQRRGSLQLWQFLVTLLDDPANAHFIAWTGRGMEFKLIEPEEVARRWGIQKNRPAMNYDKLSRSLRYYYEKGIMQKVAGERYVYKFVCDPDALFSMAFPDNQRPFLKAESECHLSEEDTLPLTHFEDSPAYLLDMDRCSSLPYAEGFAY
# Outline: as §1
# HSF1 = HSF1 (Homo sapiens, UniProt Q00613 1-529); conditions: protein: recombinant; tags: N-terminal GST; chain copies: 3; dsDNA, one strand shown
# Sequence of HSF1 (Q00613 whole entry): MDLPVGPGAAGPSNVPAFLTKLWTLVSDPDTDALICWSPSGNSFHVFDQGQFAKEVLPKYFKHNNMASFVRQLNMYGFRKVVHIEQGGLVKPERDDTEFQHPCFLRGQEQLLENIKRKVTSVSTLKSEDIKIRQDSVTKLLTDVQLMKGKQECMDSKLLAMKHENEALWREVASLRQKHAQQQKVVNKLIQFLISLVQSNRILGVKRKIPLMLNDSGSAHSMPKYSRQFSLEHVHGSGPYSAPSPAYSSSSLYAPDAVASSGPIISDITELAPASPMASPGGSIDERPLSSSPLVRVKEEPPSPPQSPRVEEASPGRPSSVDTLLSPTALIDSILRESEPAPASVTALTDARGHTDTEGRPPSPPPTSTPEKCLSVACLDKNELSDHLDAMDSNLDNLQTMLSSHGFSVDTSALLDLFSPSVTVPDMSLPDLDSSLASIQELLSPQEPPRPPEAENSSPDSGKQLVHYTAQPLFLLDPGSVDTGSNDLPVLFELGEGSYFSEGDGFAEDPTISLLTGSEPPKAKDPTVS
# Outline: as §1
# SPIC = molecular target: T8, SPIC (Homo sapiens, UniProt Q8N5J4 1-248); conditions: protein: recombinant; tags: N-terminal GST; dsDNA, one strand shown
# T8 sequence: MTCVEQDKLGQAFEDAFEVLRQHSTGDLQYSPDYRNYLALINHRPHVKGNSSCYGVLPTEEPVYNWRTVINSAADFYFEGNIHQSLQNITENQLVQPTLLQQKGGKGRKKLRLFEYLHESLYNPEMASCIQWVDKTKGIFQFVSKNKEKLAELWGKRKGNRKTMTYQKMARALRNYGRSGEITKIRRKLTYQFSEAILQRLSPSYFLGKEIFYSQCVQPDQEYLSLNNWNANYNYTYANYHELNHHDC
# Outline: as §1
# ELF4 = ELF4 (Homo sapiens, UniProt Q99607 1-663); conditions: protein: recombinant; tags: N-terminal GST; dsDNA, one strand shown
# Sequence of ELF4 (Q99607 whole entry): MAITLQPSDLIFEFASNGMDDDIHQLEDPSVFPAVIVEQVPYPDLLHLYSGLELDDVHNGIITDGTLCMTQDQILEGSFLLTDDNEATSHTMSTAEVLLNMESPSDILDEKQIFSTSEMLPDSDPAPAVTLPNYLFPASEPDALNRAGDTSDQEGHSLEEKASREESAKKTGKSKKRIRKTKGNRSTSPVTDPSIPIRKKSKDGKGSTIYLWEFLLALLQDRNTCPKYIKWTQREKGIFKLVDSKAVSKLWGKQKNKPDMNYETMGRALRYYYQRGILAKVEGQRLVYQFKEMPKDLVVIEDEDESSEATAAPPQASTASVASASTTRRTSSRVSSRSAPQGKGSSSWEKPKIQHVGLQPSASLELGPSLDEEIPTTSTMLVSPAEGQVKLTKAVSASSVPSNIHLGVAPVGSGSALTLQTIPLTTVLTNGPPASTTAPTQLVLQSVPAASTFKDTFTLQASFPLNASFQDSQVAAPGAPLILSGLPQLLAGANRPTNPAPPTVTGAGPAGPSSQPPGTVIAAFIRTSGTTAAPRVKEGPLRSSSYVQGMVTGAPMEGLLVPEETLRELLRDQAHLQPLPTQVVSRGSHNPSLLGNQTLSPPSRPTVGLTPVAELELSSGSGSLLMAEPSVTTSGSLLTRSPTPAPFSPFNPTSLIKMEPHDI
# Outline: as §1
# ELK4 = molecular target: T9, ELK4 (Homo sapiens, UniProt P28324-2 1-405); conditions: protein: recombinant; tags: N-terminal GST; dsDNA, one strand shown
# T9 sequence: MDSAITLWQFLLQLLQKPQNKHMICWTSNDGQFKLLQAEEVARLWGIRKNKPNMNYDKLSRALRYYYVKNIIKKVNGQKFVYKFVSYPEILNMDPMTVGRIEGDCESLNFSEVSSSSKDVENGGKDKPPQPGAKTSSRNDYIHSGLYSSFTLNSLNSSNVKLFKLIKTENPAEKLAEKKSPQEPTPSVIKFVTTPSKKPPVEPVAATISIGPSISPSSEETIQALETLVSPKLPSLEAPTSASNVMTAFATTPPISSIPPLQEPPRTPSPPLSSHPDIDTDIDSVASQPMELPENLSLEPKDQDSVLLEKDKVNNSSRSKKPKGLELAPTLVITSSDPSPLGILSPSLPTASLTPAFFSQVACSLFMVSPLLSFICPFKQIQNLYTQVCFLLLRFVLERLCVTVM
# Outline: as §1
# ETV2 = molecular target: T10, ETV2 (Homo sapiens, UniProt O00321 1-342); conditions: protein: recombinant; tags: N-terminal GST; dsDNA, one strand shown
# T10 sequence: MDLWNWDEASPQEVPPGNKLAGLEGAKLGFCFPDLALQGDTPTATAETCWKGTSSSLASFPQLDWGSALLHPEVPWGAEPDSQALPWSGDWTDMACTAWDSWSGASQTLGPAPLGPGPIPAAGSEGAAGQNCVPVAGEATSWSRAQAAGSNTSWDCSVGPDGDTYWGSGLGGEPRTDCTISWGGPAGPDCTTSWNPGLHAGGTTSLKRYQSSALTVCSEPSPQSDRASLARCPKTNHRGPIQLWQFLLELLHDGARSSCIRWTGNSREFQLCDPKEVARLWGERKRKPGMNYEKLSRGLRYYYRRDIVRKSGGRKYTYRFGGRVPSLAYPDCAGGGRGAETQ
# Outline: as §1
# ELF3 = molecular target: T11, ELF3 (Homo sapiens, UniProt P78545 1-371); conditions: protein: recombinant; tags: N-terminal GST; dsDNA, one strand shown
# T11 sequence: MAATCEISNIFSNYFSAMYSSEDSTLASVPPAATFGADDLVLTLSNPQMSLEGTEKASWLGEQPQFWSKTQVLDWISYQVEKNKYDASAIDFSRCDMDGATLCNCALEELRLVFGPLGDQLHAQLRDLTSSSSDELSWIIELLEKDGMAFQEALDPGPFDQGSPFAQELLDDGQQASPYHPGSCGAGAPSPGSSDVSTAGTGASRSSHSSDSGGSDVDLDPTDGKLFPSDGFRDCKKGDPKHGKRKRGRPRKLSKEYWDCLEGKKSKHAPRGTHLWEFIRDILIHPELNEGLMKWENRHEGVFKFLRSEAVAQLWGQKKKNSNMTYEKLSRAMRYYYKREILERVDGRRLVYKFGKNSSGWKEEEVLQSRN
# Outline: as §1
# CRX = CRX (Homo sapiens, UniProt O43186 1-299); conditions: protein: recombinant; tags: N-terminal GST; dsDNA, one strand shown
# Sequence of CRX (O43186 whole entry): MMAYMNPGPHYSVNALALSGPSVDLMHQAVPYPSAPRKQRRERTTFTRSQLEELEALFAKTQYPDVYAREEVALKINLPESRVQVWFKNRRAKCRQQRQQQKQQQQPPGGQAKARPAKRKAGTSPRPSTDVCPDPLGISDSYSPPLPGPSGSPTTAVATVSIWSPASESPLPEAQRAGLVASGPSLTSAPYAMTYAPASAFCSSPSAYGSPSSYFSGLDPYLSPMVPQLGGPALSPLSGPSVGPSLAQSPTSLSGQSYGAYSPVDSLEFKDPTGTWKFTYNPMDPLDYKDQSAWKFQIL
# Outline: as §1
# ETV1 = ETV1 (Homo sapiens, UniProt P50549 1-477); conditions: protein: recombinant; tags: N-terminal GST; dsDNA, one strand shown
# Sequence of ETV1 (P50549 whole entry): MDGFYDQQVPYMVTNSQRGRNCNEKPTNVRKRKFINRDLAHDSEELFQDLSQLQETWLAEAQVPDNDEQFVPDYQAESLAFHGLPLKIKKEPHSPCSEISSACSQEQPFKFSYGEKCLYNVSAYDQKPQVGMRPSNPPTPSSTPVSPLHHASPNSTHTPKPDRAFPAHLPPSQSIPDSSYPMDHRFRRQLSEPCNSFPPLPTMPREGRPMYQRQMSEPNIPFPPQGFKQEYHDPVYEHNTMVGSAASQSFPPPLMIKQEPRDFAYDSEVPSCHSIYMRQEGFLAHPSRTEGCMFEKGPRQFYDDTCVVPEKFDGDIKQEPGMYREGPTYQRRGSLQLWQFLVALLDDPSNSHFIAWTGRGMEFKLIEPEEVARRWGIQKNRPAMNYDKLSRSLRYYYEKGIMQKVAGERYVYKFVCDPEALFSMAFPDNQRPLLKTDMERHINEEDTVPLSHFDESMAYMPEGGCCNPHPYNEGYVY
# Outline: as §1
sequence,measurement,setting,value
CTGCTG,binding signal,FLI1,"1.15 fold enrichment (6-mer frequency, TF over GST control)"
same,binding signal,ELK1,"1.26 fold enrichment (6-mer frequency, TF over GST control)"
same,binding signal,GABPA,"1.27 fold enrichment (6-mer frequency, TF over GST control)"
same,binding signal,ERG,"1.11 fold enrichment (6-mer frequency, TF over GST control)"
same,binding signal,ELF1,"1.4 fold enrichment (6-mer frequency, TF over GST control)"
same,binding signal,EHF,"1.39 fold enrichment (6-mer frequency, TF over GST control)"
same,binding signal,SPI1,"1.24 fold enrichment (6-mer frequency, TF over GST control)"
same,binding signal,SPIB,"1.04 fold enrichment (6-mer frequency, TF over GST control)"
same,binding signal,ELK3,"1.3 fold enrichment (6-mer frequency, TF over GST control)"
same,binding signal,FEV,"1.25 fold enrichment (6-mer frequency, TF over GST control)"
same,binding signal,ETV5,"1.25 fold enrichment (6-mer frequency, TF over GST control)"
same,binding signal,HSF1,"1.09 fold enrichment (6-mer frequency, TF over GST control)"
same,binding signal,SPIC,"1.47 fold enrichment (6-mer frequency, TF over GST control)"
same,binding signal,ELF4,"1.25 fold enrichment (6-mer frequency, TF over GST control)"
same,binding signal,ELK4,"1.27 fold enrichment (6-mer frequency, TF over GST control)"
same,binding signal,ETV2,"1.05 fold enrichment (6-mer frequency, TF over GST control)"
same,binding signal,ELF3,"1.13 fold enrichment (6-mer frequency, TF over GST control)"
same,binding signal,CRX,"1.01 fold enrichment (6-mer frequency, TF over GST control)"
same,binding signal,ETV1,"1.17 fold enrichment (6-mer frequency, TF over GST control)"
